Source: PubChem
Shown are actives, neighbours in structure and some others; about 0.84% of the full set was active somewhere.
NR2F2 inh: NR2F2 (human) inhibition, primary screen; actives 0.7% (n = 370,000); inhibition, % at 8.6 µM; AID 686940; HEK293T NGFI-A luciferase reporter, luminescence; P24468;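 active means inhibition above a per-plate cutoff, mean inhibition of test wells between control levels plus 3 SD, cut at about 38% in these data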;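 further: cells cotransfected with COUP-TFII expression vector driving the NGFI-A reporter; 0% = median of COUP-TF2 test wells and 100% = reporter-only cells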
SRC3 inh: inhibits human SRC3 coactivator; Q9Y6Q9; HEK293 GAL4-SRC3 luciferase reporter, luminescence; inhibition, % at 3.6 µM; actives 0.17% (n = 360,000); AID 588352;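 active means inhibition above a per-campaign cutoff, the mean of all compounds plus 3 SD, cut at about 60% in these data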;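 further: 0% = DMSO-treated cells and 100% = gossypol-treated cells at 36 µM; higher means less SRC3-driven luciferase light from the GAL4 reporter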
LRH-1 inv ag: inverse agonists of human LRH-1 (NR5A2); HEK293T StAR-luciferase reporter, LRH-1 transfected, 24 h; inhibition, % at 3.6 µM; actives 0.13% (n = 360,000); AID 602396;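 active means inhibition above the mean inhibition of all tested compounds plus 3 SD, cut at about 73% in these data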;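 further: 0% = DMSO wells and 100% = reporter-only cells lacking LRH-1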
Target sequence (O00482 whole entry, looked up): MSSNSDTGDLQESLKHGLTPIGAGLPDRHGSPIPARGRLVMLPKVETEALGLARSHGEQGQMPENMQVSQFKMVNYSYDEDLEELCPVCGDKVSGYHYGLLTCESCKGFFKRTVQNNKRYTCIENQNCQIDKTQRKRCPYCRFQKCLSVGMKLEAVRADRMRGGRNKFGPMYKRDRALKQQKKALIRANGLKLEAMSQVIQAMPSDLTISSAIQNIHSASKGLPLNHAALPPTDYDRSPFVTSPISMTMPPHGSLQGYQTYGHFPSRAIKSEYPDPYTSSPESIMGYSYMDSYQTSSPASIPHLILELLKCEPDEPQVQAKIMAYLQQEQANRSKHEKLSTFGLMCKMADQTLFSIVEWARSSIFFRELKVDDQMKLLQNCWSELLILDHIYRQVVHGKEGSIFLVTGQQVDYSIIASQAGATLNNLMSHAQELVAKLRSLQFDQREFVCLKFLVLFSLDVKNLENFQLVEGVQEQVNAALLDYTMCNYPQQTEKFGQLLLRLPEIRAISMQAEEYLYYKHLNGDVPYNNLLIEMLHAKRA
SRC1 inh: human NCOA1 inhibition | inhibition, % at 3.6 µM | HEK293 GAL4-SRC1 luciferase reporter, luminescence | actives 0.12% (n = 360,000);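 active means inhibition above the campaign mean plus 3 SD, with each screening campaign given its own cutoff, cut at about 60% in these data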;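 further: 0% = DMSO treated cells and 100% = gossypol at 36 µM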
NCOA2 inhibitor: human SRC2 (NCOA2) inhibition; Q15596; HEK293 GAL4-SRC2 luciferase reporter, luminescence; inhibition, % at 9 µM; actives 0.17% (n = 370,000); AID 651957;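 active means inhibition above the mean inhibition of all tested compounds plus 3 SD, set per campaign, cut at about 52% in these data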;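 further: 0% = DMSO treated cells and 100% = cells given Gossypol at 36 µM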
VP16 Luc counter: VP16 inhibition counter-screen for COUP-TFII; shares compounds with NR2F2 inh; HEK293 Gal4-VP16 luciferase reporter, luminescence; inhibition, % at 8.5 µM; actives 25% (n = 2,500); in the data active means inhibition above about 13%
NR2F2 inh conf: confirmation of human COUP-TFII (NR2F2) inhibitors; inhibition, % at 8.5 µM; shares compounds with NR2F2 inh; actives 45% (n = 2,500); HEK293 NGFI-A luciferase reporter, luminescence;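 active means mean inhibition over three repeats above a set limit taken from the earlier primary screen, cut at about 38% in these data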;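 further: 100% = cells given the luciferase reporter alone without the COUP-TF2 vector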
An asterisk follows results filed as active; x = not tested or not shown; ! = not active in a repeat.

SMILES	NR2F2 inh	SRC3 inh	LRH-1 inv ag	SRC1 inh	NCOA2 inhibitor	VP16 Luc counter	NR2F2 inh conf
CSc1ccc(NC(=O)Nc2cccn(Cc3ccccc3F)c2=O)cc1	38.9*	-17.8	-23.1	-15.3	-21.3	-72.8	-7.7
Cc1ccc(S(=O)(=O)/N=C2\C=C(Nc3cccc(C(=O)O)c3)C(=O)c3ccccc32)cc1	2.1	-10.9	-44.3	-17.1	-51.4	x	x
CCOC(=O)[C@@]12CCCC3=C1N(CCC3)C(=O)[C@H]2CC(=O)NCCCN1CCCC1=O	-1.8	x	x	x	-25.6	x	x
CCOc1ccc(-c2c[n+]3c(n2-c2ccccc2)CCCCC3)cc1	56.4*	37.6	50.8	24.3	28.4	5.6	44.0*
O=C(NCc1ccc(Cl)cc1)C1CCCN(c2ncccn2)C1 (centres undefined)	-12.2	x	x	x	6.5	x	x
COc1ccc(/C=C2/SC(=S)N(CCCC(=O)Nc3ccccc3C(=O)O)C2=O)cc1	52.3*	35.2	23.4	36.3	66.3*	42.5*	30.2
O=C(COC(=O)c1ccccc1O)NC(c1ccccc1)c1ccccc1	41.3*	-1.2	10.8	-0.6	-11.8	-1.1	-1.7
COc1ccc(S(=O)(=O)N2CCOC2CNC(=O)C(=O)NCCc2ccc(OC)c(OC)c2)cc1 (centres undefined)	12.5	13.6	16.3	12.3	17.0	x	x
COc1ccc(NC(=O)C2Cc3c(-c4ccccc4Oc4ccccc4)ccnc3O2)cc1OC (centres undefined)	64.4*	13.2	9.0	16.2	24.3	-2.2	34.9
CCn1c(C)cc(C(=O)CN2C(=O)c3ccccc3S2(=O)=O)c1C	40.7*	47.5	44.9	51.7	34.1	40.6*	72.5*
CCOC(=O)Cc1nc(N2CCN(C=O)CC2)c2c(C)c(C(=O)OCC)sc2n1	4.8	x	x	x	2.2	x	x
COc1ccc(CNC(=O)c2sc(=O)n(Cc3ccc(-c4ccccc4)cc3)c2C)cc1OC	44.5*	14.6	42.6	9.7	19.4	1.7	40.7*
Cc1nc(N2CCN(Cc3ccccc3)CC2)nc2c1C(=O)CC(C)C2 (centres undefined)	13.6	-7.2	-18.6	-7.4	0.5	x	x
COC(=O)C1=CC[C@@H](NC(=O)OC(C)(C)C)[C@H](O)[C@H]1O[Si](C)(C)C(C)(C)C	-3.3	x	x	x	x	x	x
CCOC(=O)[C@@]12CCCC=C1N(CCc1ccc(Cl)cc1)C(=O)[C@H]2CC(=O)N1CCN(C(=O)c2ccco2)CC1	39.0*	x	x	x	7.6	-7.6	17.8
CCCCCCCCNS(=O)(=O)CC1NCc2ccc(C)cc21 (centres undefined)	13.2	x	x	x	-2.2	x	x
CN=C1S/C(=C\c2cc(C)n(-c3ccccc3F)c2C)C(=O)N1C	49.7*	47.8	15.9	30.2	-1.3	-67.9	30.3
COC(=O)c1ccc(S(=O)(=O)N2CCCN(Cc3cccc(Br)c3F)CC2)n1C	54.8*	15.6	24.3	11.9	27.7	-5.0	11.1
C=CCNc1nc(-c2sc(NC(=O)C(C)(C)C)nc2C)c(-n2cc(-c3ccccc3)nn2)s1	38.3*	x	26.3	x	22.7	-5.3	10.5
CC(C)Nc1ccc(Nc2ccnc3cc4ccccc4cc23)cc1	-18.6	31.2	31.7	33.8	-272.4	x	x
CN(C)CCC(=O)N1C/C(=C/c2ccccc2)C(=O)/C(=C\c2ccccc2)C1	79.1*	-6.4	80.8*	-58.4	64.1*	80.5*	87.4*
O=C(OC12CCCN(C1)/C(=C/c1cccc(Cl)c1)C2)C1CCCC1 (centres undefined)	-0.1	x	x	x	-1.8	x	x
NC(=O)c1c(N)[nH]c(C(=O)c2ccccc2)c1-c1ccccc1Cl	-20.8	x	x	x	-7.1	x	x
COc1ccccc1C(=O)Nc1nc2ccc(S(C)(=O)=O)cc2s1	-20.3	-16.2	-8.4	-15.1	-32.5	x	x
CN(CC(=O)Nc1cccc(F)c1)C(=O)c1cccc(S(=O)(=O)N2CCN(c3ccc(F)cc3)CC2)c1	42.2*	15.2	-17.2	5.2	28.2	4.5	13.5
SMILES	NR2F2 inh	SRC3 inh	LRH-1 inv ag	SRC1 inh	NCOA2 inhibitor	VP16 Luc counter	NR2F2 inh conf
NCCOc1ccccc1-c1ccccc1	1.8	13.2	16.6	-5.2	-38.2	x	x
Cc1c(CCC(=O)N[C@@H](C)C(=O)O)c(=O)oc2cc3oc4c(c3cc12)CCCC4	46.8*	1.1	5.2	8.6	67.1*	32.6*	35.8
CCOC(=O)C1CCN(C(=O)C(C)N(c2ccc(Oc3ccccc3)cc2)S(C)(=O)=O)CC1 (centres undefined)	45.4*	16.2	28.2	6.8	25.9	-2.8	21.2
Cc1c(C(C)NC(=O)c2cc(COc3cccc4cnccc34)on2)cnn1C (centres undefined)	55.5*	46.7	33.9	28.7	44.5	5.5	41.8*
O=c1cc(-c2ccc(O)cc2)oc2ccc3ccccc3c12	55.3*	27.7	21.3	11.6	46.1	13.6*	46.2*
OCCC1CN(Cc2cnc(-c3ccc(Cl)cc3)nc2)CCN1C1CCCCC1 (centres undefined)	37.4*	10.2	8.3	9.1	5.8	-26.3	0.1
CCC(NC(=O)CCc1c(C)c2cc3c4c(oc3cc2oc1=O)CCCC4)C(=O)O (centres undefined)	40.4*	10.7	3.9	13.0	64.5*	46.1*	41.9*
O=c1[nH]c(=O)n(C2CC(O)C(CO)O2)cc1Br (centres undefined)	19.7	20.1	-120.1	22.5	-61.9	x	x
COCCCNC(=O)c1ccc(Cn2c(=O)c3ccccc3n(Cc3ccc(Br)cc3)c2=O)cc1	9.2	x	x	x	5.8	x	x
COC(=O)[C@]12C[C@H](CC(=O)N3CCSCC3)C(=O)N(CCc3ccc(OC)c(OC)c3)C1=C[C@H](C(C)(C)C)O[C@@H]2C	8.8	x	x	x	8.7	x	x
O=S(=O)(NC1CCCC1)c1ccc(S(=O)(=O)N2CCc3ccccc32)cc1	40.3*	3.0	21.6	7.0	10.3	-4.5	9.5
O=C(c1cccc(S(=O)(=O)N2CCN(c3ccc(F)cc3)CC2)c1)N1CCCC(C(F)(F)F)C1 (centres undefined)	63.0*	20.3	36.2	20.4	26.7	-3.7	44.5*
CCOC(=O)N1CCN(c2ncnc3c2[nH]c2ccc(OC)cc23)CC1	-7.3	-4.3	33.9	9.4	-12.5	x	x
O=C(N/N=C\c1ccc([N+](=O)[O-])o1)C1COc2ccccc2O1 (centres undefined)	43.9*	39.2	44.7	29.9	62.0*	-5.2	25.0
O=C(c1ccc(S(=O)(=O)c2ccc(F)cc2)c([N+](=O)[O-])c1)N1CCCCCC1	42.7*	37.4	29.6	5.6	39.4	18.0*	22.2
NC(=O)c1c(-c2ccc(Cl)cc2Cl)csc1NC(=O)Cc1ccccc1	73.5*	12.8	15.1	8.2	9.6	-22.7	53.6*
CN(C)S(=O)(=O)N1CCC(Oc2cccc(C(=O)NC3CCCCCC3)c2)CC1	63.3*	10.7	39.2	18.2	23.8	4.9	66.3*
